From PubChem BioAssay AID1159580 (chemical genetic matrix, 2015)
The whole screen tested about 5,500 compounds, of which about 2,000 (36%) were called active. Inconclusive results (about 18%) are left out. No stated cut-off is given here; in the data, active means normalized growth mostly below about 0.91 (no sharp cut-off); inconclusive means no clear call, values can overlap the other calls; inactive means mostly above about 0.92. This is one part of the list.

Test: chemical genetic growth profiling, strain panel (AID 1159580);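 further: tested at 20 µM; growth read once vehicle control cultures reached saturation at 30 °C; 1 = growth at the plate median or of vehicle wells; lower values mean less growth of the strain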
Details: S. cerevisiae deletion strains, growth OD

Measured: normalized growth

NCC#Cc1ccccc1
inactive: locus YAL013W, strain DEP1, hits give low values 1.04 | locus YAL040C, strain CLN3, hits give low values 0.989 | locus YCL061C, strain MRC1 (second series), hits give low values 1.01 | locus YDR150W, strain NUM1, hits give low values 1.02 | locus YDR363W, strain ESC2, hits give low values 1.02 | locus YER002W, strain NOP16, hits give low values 1 | locus YGR229C, strain SMI1, hits give low values 1.07 | locus YMR263W, strain SAP30, hits give low values 1 | locus YMR307W, strain GAS1, hits give low values 1.01 | locus YNL128W, strain TEP1, hits give low values 1.01 | locus YNL153C, strain GIM3, hits give low values 1.15 | locus YNL175C, strain NOP13, hits give low values 1.01 | locus YNL197C, strain WHI3, hits give low values 1.01 | locus YNL224C, strain SQS1, hits give low values 1.01 | locus YOR083W, strain WHI5 (second series), hits give low values 1.01 | locus YPL055C, strain LGE1, hits give low values 1.04
